Records with an inconclusive call do not appear. The source made the active and inactive calls. The call rests on the fitted dose curve; in most records, active means well fitted inhibition curve with a large enough effect; inconclusive means small, poorly fitted or top-dose-only effect, or effect the other way; inactive means no such curve, though single readings can be large or run the other way.
Molecular target: Nuclear receptor ROR-gamma (Mus musculus) (UniProt P51450)
Assay: Secondary confirmation assay for inhibitors of ROR gamma transcriptional activity
Settings: Drosophila S2 Gal4-RORgamma UAS-luciferase reporter, 20 h
From the text: NIH Molecular Libraries Probe Production Network [MLPCN] NIH Chemical Genomics Center [NCGC] MLPCN Grant: R03 DA026211-01 Assay Provider: Dan Littman, New York University Keywords: NIH Roadmap, MLPCN, MLI, MLSMR, qHTS, NCGC, qHTS, nuclear hormone receptor, retinoic acid-related orphan receptor, ROR gamma Assay Overview: The retinoic acid-related orphan receptor (ROR) gamma is a transcription factor that has a central role in the differentiation of Th17 cells, a subset of T helper cells that secrete the inflammatory cytokines IL-17, IL-17F, and IL-22. Th17 cells have been implicated in graft versus host disease, autoimmune disease and asthma. ROR gamma is induced in naive T helper cells in the presence of TGF-beta combined with IL-6, IL-21, or IL-23, and thereafter directs the expression of the Th17 lineage cytokines. To study the mechanism of action of ROR gamma, an insect cell-based assay was screened. […] Small molecule inhibitors of ROR gamma activity are detected by a decrease in luciferase reporter activity.
Assay Protocol Summary: For screening, 600 cells in 4 uL/well were dispensed into white solid 1536-well plates (Grenier) using a solenoid-based dispenser. […] After addition of 1.5 uL Photinus luciferase detection reagent, the plates were incubated 10 min at ambient temperature and then read by an ViewLux (Perkin Elmer) to detect luminescence. […]

Nuclear receptor ROR-gamma (Mus musculus), sequence (P51450 whole entry, looked up): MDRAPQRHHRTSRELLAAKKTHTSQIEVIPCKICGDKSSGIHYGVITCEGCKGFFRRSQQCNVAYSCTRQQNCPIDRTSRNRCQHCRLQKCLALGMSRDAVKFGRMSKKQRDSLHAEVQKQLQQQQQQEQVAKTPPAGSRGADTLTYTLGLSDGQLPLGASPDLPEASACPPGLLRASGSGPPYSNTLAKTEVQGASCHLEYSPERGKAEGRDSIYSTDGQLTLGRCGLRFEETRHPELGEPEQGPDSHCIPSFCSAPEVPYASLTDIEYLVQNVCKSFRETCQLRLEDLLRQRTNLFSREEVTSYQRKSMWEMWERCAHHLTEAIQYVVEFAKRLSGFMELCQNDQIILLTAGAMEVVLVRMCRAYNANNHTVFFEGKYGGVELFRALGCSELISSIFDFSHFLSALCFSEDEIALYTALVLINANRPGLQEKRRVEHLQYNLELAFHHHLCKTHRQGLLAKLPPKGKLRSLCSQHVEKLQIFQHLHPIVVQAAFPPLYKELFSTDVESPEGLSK

Question: With `CO[C@H]1[C@@H](O)CC(OC2[C@@H](O)CC(OC3[C@@H](O)C[C@H](OC4CC[C@@]5(C)C(CCC6C5CC(O)[C@]5(C)[C@H](C7=CC(=O)OC7)CCC65O)C4)O[C@@H]3C)O[C@@H]2C)O[C@@H]1C` (some centres not stated) as the compound, how does the Potency read?
Answer: 1820 nM (active)

Question: For `CC1OC(O[C@@H]2C(O)CC(O[C@@H]3C(O)C[C@@H](OC4CC[C@@]5(C)C6CC[C@]7(C)C(C8=CC(=O)OC8)C(O)C[C@@]7(O)[C@H]6CC[C@@H]5C4)OC3C)OC2C)CC(O)C1O` (some centres not stated), which Potency is on record?
Answer: 4070 nM (active)

From PubChem BioAssay AID489037 (National Center for Advancing Translational Sciences (NCATS), 2010)
